Compound activity from PubChem.
Pf growth 96h: P. falciparum growth inhibition at 96 hour, primary screen for plastid delayed-death inhibitors; P. falciparum luciferase reporter growth, 96 h; Potency, µM (doses to about 28.7 µM), most hits filed as inhibitors; hit rate 6.9% among 320,000; AID 504834
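Cell-based qHTS: luciferase-tagged P. falciparum in erythrocytes (2% hematocrit, 0.05% parasitemia final) incubated with compounds for 96 hours, 37 C, 5% CO2; luciferase detection reagent then added and luminescence measured.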
FBPA Giardia inh: inhibitors of Giardia lamblia fructose-1,6-bisphosphate aldolase. A8B2U2. purified Giardia FBPA. Potency, µM (highest dose often 59.6 µM), most hits filed as inhibitors. hit rate 0.71% among 290,000; note: nearly all actives have a fitted effect of over 55% in size
Target sequence (A8B2U2 whole entry, looked up): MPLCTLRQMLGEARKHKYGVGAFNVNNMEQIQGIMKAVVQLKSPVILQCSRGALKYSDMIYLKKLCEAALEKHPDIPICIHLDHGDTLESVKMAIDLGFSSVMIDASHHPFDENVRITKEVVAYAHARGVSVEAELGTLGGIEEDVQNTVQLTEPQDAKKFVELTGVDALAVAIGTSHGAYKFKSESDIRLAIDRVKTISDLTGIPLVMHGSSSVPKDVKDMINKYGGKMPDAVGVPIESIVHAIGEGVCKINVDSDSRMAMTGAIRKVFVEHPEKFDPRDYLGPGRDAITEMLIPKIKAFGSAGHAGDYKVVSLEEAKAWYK
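40 nM FBPA preincubated 10 min at RT with compound (up to 57.5 uM final), then substrate plus GAPDH/TPI/NAD/arsenate coupling and diaphorase/resazurin added. Fluorescence read after 20 min at RT, 525/598 nm.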
NS1 function inh: inhibitors of influenza NS1 protein function; hit rate 0.4% among 270,000; Potency, µM (series often up to 46.1 µM); calls by dose curve; note: actives are rising curves; nearly all actives have a fitted effect of over 50% in size
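In this qHTS, NS1 from influenza A is expressed in budding yeast, where it slows growth. Cells are switched from glucose to 2% galactose medium (pH 6.0, -URA), treated with compound, and growth recovery is read at OD600.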
Cycloheximide cs: counter-screen for Shiga toxin inhibitors: cycloheximide protein synthesis inhibition | cell reporter, cycloheximide protein synthesis inhibition counterscreen | max response, % | hit rate 12% among 300,000 | AID 2314; in the data active = max response mostly above about 13%, no sharp cut-off; inactive = mostly below about 14%; note: read at 38.3 µM for the half of the compounds with a filed dose
Shiga inhibitor: inhibitors of Shiga toxin in Vero cells | inhibition, % at 38.7 µM | AID 2315 | hit rate 9.2% among 290,000 | Vero cells, Shiga toxin protein synthesis inhibition reporter; in the data active = inhibition mostly above about 28%, no sharp cut-off; inactive = mostly below about 43%
Pf growth 48h: P. falciparum growth inhibition at 48 hours (one generation); P. falciparum luciferase growth in erythrocytes, 48 h; Potency, µM (doses to about 28.7 µM), actives largely listed as inhibitors; hit rate 5.9% among 310,000; AID 504832
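Cell-based growth assay: transgenic P. falciparum expressing firefly luciferase, cultured in red cells within RPMI 1640 containing 0.5% w/v Albumax, 24 mM bicarbonate and gentamycin. A drop in luciferase activity indicates inhibition.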
Hits are given with their value; - = inactive; ? = inconclusive; . = no result shown; + = active, no number; [ ] = dose if it differs, or a comment. Hits are enriched below; roughly 21% of the tested compounds scored in any of these assays. Unless noted, calls come from the whole dose curve; as a rule, active = well fitted curve in the direction sought with a large enough effect; inconclusive = small, poorly fitted or top-dose-only effect, or another doubt; inactive = no such curve, though single readings can be large; an effect the other way counts as inactive or inconclusive.

SMILES | Pf growth 96h | FBPA Giardia inh | NS1 function inh | Cycloheximide cs | Shiga inhibitor | Pf growth 48h
CC1SC(C)C(=O)N(CC(=O)NCc2ccc(F)cc2)C1=O (configuration not stated) | - | - | - | 12.8 | - | -
CNC(=O)c1c(NC(=O)c2nc3ccccc3s2)sc2c1CCC2 | - | - | - | 26 | 94 | .
Oc1ccc(/C=N/n2c(-c3ccco3)csc2=Nc2cccnc2)c(O)c1 | ? | - | ? | - | - | ?
CCN(CC)CC(=O)c1c(N)n(Cc2ccccc2)c(=O)n(C)c1=O | - | - | . | - | - | -
Cc1ccc(-n2ncc3c2CCCC3NC(=O)CSc2ccccn2)cc1C (configuration not stated) | - | - | - | - | - | -
OCC1OC(O)C(O)C(O)C1O (configuration not stated) | ? | - | . | - | - | -
Cc1cc(C(=O)CN2C(=O)NC3(CCCc4sccc43)C2=O)c(C)n1-c1ccccc1 (configuration not stated) | ? | - | - | 39.2 | 29.1 | ?
NCC(=O)O | . | - | . | - | - | .
CC1(C)N=C(N)N=C(N)N1c1ccc(Oc2ccc(Cl)cc2)c(Cl)c1 | - | - | - | - | - | 0.208µM
CC1CCN(C(=O)c2ccc(Br)c(S(=O)(=O)N3CCOCC3)c2)CC1 | - | - | - | - | - | -
CC1Sc2ccc(S(=O)(=O)CCC(=O)Nc3ccc(C(C)C)cc3)cc2NC1=O (configuration not stated) | - | - | - | - | - | -
O=C(COC(=O)CN1C(=O)NC2(CCCC2)C1=O)Nc1c(Cl)cccc1C(F)(F)F | - | . | . | . | . | -
Cc1cc(F)ccc1NCC(=O)Nc1ccc(Br)cc1C | - | - | - | - | - | -
O=C(NC1CCCCC1)C(c1cccs1)N(Cc1cccs1)C(=O)c1cccs1 (configuration not stated) | ? | - | - | - | - | ?
CCOC(=O)c1cnn2c(C)cc(-c3ccccc3)nc12 | ? | - | - | 36 | 68 | -
CCN(C(=O)CN1CCN(c2ccc(O)cc2)CC1)c1c(N)n(Cc2ccccc2)c(=O)[nH]c1=O | 4.65µM | ? | - | - | - | ?
CC(C)C(N)C(=O)NC(Cc1c[nH]c2ccccc12)C(=O)O (configuration not stated) | . | - | . | . | . | .
Cc1onc(C(=O)N2CCN(C(c3ccccc3)c3ccccc3)CC2)c1[N+](=O)[O-] | ? | - | - | - | - | ?
CCCCn1c(N)c(N(Cc2ccccc2OC)C(=O)c2ccc([N+](=O)[O-])s2)c(=O)[nH]c1=O | 9.3µM | . | . | . | . | 10µM
CC(=O)N/C(N)=N/c1nc(=O)c2ccccc2s1 | ? | - | - | 35 | 55 | -
O=C(O)CCc1ccc(-c2cccs2)n1NC(=O)c1ccco1 | 10.4µM | - | - | - | - | -
CN1[C@@H]2CC[C@H]1CC(OC(c1ccc(F)cc1)c1ccc(F)cc1)C2 (some centres not stated) | . | - | . | . | . | .
O=C(Cc1ccc(Cl)cc1)NC1CCCN(Cc2ccccc2F)C1 (configuration not stated) | - | - | - | - | - | -
O=C(NC1CCSC1=O)c1ccccc1 (configuration not stated) | ? | - | - | - | - | -
Cc1nn(-c2ccccc2)c(Cl)c1C(=O)N(C)CC(=O)Nc1cccc(F)c1 | - | . | . | . | . | ?
SMILES | Pf growth 96h | FBPA Giardia inh | NS1 function inh | Cycloheximide cs | Shiga inhibitor | Pf growth 48h
CCCS(=O)(=O)NCc1cn2cccc(C)c2n1 | - | - | - | - | - | -
O=C(NCCO)C(c1ccccc1)c1ccccc1 | ? | - | - | - | - | -
COc1ccc(-c2ccc(-c3cc(=O)oc4cc(C)cc(C)c34)cc2)cc1 | . | - | . | - | + | .
CN1CCN(C2=Cc3cc(Cl)ccc3Sc3cc(F)ccc32)CC1 | ? | ? | - | - | - | 4.7µM
Cn1c(=O)c2c(nc(Cl)n2CC(=O)N2CCCCC2)n(C)c1=O | - | - | . | - | - | -
NC(=O)CCCn1c(C(=O)c2cc(Cl)c(N)c(Cl)c2)c2ccc([N+](=O)[O-])cc2[n+]1[O-] | 9.3µM | . | . | . | . | ?
CC(=O)c1cccc(NC(=O)c2ccc(NS(C)(=O)=O)cc2)c1 | . | - | - | - | - | -
COc1ccccc1NC(=S)NNC(=O)c1nn(C)cc1Cl | 6.6µM | ? | - | - | - | ?
Cc1ccc(C(=O)CSc2cc(C)[nH]c(=O)n2)cc1 | - | . | - | 36.8 | 84.1 | -
Cc1ccc(S(=O)(=O)NC(=O)N(CCC#N)Cc2ccccc2)cc1 | - | - | - | - | - | -
O=c1[nH]c(-c2cccnc2)nc2ccccc12 | . | - | - | - | - | -
CC(=O)N1CC=C2C(C#N)=C(N)C(C#N)(C#N)C(CCc3ccccc3)C2C1 (configuration not stated) | - | - | - | - | - | -
O=C(O)CCCN1C(=O)c2cccc3cccc(c23)C1=O | ? | - | - | - | - | -
COc1ccc(S(=O)(=O)CCC(=O)N2CCN(c3ccc(C(C)=O)cc3)CC2)cc1 | 8.28µM | . | - | 14.7 | 56.3 | -
O=C(Cc1cccs1)Nc1ccc(N2CCOCC2)cc1 | - | ? | - | 24 | 111 | .
CC[C@H](C)[C@H](NC(=O)[C@H](CCC(=O)O)NC(=O)CNC(=O)[C@@H](NC(=O)[C@H](CCC(=O)O)NC(=O)[C@H](CCC(=O)O)NC(=O)[C@H](CC(C)C)NC(=O)CNC(=O)[C@@H]1CCCN1C(=O)[C@H](CCC(=O)O)NC(=O)[C@@H](N)[C@@H](C)O)C(C)C)C(=O)N[C@@H](CCC(=O)O)C(=O)N[C@@H](CCC(N)=O)C(=O)N[C@@H](CCCCN)C(=O)N[C@@H](CCC(N)=O)C(=O)N[C@@H](CC(C)C)C(=O)N[C@@H](CCC(N)=O)C(=O)O | . | - | . | - | - | .
O=C(NC(=S)Nc1ccc(F)c([N+](=O)[O-])c1)c1ccccc1F | - | - | . | 23 | 37 | -
N#CC(C#N)=Cc1ccc(NC(=O)c2ccc(Br)cc2)cc1 | - | - | - | 47 | 75 | -
COc1cc(O)c(C(CC(=O)N2CCN(c3ccccc3)CC2)c2cc(OC)c(OC)c(OC)c2)c(OC)c1 (configuration not stated) | 10.4µM | - | - | - | - | 11.7µM
CN(Cc1cc(Br)cc(Br)c1N)C1CCCCC1 | 19µM | - | . | . | . | ?
CCCCCn1c2c(c(=N)c3ccccc31)CCC2 | ? | - | - | - | - | 0.657µM
CCOC(=O)C1CCN(C(=O)c2cc3ccc(OC)cc3[nH]2)CC1 | - | - | - | 27 | - | -
CC1C/C(=C\c2cccnc2)C(=O)/C(=C/c2cccnc2)C1 (configuration not stated) | - | - | - | - | - | 3.7µM
